The text below walks through data of article PMC7862700, “An all-to-all approach to the identification of sequence-specific readers for epigenetic DNA modifications on cytosine”.

Test in all cases: DAPPL (digital affinity profiling via proximity ligation, sequencing); 10 mM Tris-HCl pH 7.5, 50 mM NaCl, 1 mM DTT, 4% glycerol, room temperature, 30 min; GST-TFs on glutathione beads, 16-mer random dsDNA library, 0.1% formaldehyde crosslink after washing; high values mean tight binding
Conditions in all cases: protein: recombinant; tags: N-terminal GST; dsDNA, one strand shown

Assay [1] has as its target T1, FLI1 (Homo sapiens, UniProt Q01543 1-452).
T1 sequence: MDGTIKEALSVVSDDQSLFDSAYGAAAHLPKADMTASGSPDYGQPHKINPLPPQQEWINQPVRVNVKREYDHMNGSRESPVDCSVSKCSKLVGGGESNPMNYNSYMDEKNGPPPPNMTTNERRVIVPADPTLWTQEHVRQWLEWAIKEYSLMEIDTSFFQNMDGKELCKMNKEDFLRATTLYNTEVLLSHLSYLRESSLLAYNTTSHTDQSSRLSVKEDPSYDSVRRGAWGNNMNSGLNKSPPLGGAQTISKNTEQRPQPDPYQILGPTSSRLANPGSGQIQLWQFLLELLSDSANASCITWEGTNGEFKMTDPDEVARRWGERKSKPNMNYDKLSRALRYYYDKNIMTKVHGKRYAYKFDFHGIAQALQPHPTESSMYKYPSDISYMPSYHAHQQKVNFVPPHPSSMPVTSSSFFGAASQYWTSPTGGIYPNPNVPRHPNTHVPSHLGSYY
Put shortly:
(§1)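 Each value of binding signal is a hexamer's read frequency for a factor divided by the same hexamer's frequency in the tag-only sample. Barcoded, bead-captured GST fusions of human transcription factors made in yeast were pooled with that sample and incubated with 200 nmole of a random double-stranded 16-mer DNA library in Tris/NaCl/DTT/glycerol buffer at room temperature for 30 min. Washing, 0.1% formaldehyde crosslinking, proximity ligation, PCR and Illumina NextSeq500 sequencing followed.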

Assay [2] deals with ELF1 (Homo sapiens, UniProt P32519 1-619). A digest of the protocol: as §1
The target in assay [3] is SPIB (Homo sapiens, UniProt Q01892 1-262). A digest of the protocol: as §1
Assay [4] addresses T2, ELF3 (Homo sapiens, UniProt P78545 1-371).
T2 sequence: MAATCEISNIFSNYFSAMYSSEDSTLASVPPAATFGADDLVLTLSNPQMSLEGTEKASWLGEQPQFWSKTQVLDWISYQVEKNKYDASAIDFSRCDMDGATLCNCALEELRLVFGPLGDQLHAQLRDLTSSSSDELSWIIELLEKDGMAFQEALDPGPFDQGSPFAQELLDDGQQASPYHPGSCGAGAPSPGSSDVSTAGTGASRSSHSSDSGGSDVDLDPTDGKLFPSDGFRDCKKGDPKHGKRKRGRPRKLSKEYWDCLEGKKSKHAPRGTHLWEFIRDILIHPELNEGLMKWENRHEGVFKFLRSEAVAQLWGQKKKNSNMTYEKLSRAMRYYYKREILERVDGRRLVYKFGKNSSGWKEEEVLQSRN
A digest of the protocol: as §1

Assay [5] has as its target ETV1 (Homo sapiens, UniProt P50549 1-477). A digest of the protocol:
as §1

Assay [6] addresses T3, ERF (Homo sapiens, UniProt P50548 1-548).
T3 sequence: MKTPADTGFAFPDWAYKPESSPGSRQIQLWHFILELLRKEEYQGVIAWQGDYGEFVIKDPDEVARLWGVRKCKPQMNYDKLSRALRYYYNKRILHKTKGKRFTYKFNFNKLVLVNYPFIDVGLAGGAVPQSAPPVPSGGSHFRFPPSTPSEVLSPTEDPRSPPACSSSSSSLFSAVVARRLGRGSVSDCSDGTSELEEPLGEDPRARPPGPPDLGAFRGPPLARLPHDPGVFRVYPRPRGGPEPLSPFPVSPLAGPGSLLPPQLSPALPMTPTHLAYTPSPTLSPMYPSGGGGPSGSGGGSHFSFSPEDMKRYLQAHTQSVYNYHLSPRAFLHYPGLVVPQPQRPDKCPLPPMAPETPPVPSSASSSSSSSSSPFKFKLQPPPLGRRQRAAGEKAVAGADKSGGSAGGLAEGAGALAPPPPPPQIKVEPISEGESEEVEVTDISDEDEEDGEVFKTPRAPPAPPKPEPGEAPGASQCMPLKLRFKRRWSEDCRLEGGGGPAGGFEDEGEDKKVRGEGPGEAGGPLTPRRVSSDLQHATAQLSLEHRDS
A digest of the protocol:
as §1

The target of assay [7] is T4, ETV3L (Homo sapiens, UniProt Q6ZN32 1-361).
T4 sequence: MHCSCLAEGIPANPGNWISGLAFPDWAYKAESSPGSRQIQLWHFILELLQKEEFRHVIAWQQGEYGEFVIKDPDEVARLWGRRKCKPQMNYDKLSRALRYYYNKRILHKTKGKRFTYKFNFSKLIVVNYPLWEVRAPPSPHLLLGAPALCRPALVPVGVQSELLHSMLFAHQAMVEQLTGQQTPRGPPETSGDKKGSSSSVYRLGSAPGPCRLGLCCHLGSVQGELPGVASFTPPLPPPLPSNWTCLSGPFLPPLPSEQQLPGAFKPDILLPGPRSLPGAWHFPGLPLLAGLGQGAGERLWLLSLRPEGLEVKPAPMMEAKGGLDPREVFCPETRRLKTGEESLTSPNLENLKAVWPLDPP
Put shortly: as §1

The target in assay [8] is T5, ETS2 (Homo sapiens, UniProt P15036 1-469).
T5 sequence: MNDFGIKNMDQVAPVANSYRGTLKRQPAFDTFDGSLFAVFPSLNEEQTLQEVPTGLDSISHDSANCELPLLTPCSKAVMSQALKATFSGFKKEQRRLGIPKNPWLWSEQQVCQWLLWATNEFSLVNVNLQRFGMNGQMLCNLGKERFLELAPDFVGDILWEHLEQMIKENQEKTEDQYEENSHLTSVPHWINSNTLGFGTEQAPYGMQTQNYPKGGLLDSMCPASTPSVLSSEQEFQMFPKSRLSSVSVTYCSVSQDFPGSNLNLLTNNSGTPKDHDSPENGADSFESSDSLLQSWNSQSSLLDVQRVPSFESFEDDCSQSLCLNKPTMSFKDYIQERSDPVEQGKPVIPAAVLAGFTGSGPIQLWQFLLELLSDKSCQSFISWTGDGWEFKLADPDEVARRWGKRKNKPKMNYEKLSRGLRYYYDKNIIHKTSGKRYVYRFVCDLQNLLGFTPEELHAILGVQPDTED
Put shortly:
as §1

For assay [9], the target named is T6, SPDEF (Homo sapiens, UniProt O95238 1-335).
T6 sequence: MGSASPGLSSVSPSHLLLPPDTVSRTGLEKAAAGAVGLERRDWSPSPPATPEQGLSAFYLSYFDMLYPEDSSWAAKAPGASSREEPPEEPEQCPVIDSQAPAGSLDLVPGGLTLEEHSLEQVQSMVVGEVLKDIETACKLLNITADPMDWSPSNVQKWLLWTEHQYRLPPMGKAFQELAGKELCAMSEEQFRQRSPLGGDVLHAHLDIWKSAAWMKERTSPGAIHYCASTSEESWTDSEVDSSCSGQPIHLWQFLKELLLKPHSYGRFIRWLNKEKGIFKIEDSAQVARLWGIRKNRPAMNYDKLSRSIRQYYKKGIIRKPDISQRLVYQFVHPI
Put shortly:
as §1

For assay [10], the target named is T7, ETV7 (Homo sapiens, UniProt Q9Y603 1-341).
T7 sequence: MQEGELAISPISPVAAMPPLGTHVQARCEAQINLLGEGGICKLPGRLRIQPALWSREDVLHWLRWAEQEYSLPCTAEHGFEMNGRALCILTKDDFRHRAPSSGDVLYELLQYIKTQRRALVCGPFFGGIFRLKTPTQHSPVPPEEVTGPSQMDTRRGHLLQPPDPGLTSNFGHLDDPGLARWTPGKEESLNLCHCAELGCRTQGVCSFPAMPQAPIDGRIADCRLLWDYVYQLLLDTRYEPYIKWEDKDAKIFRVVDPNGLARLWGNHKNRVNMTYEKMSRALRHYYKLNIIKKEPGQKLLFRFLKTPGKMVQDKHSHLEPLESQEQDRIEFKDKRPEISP
A digest of the protocol: as §1

Assay [11] deals with T8, ELF5 (Homo sapiens, UniProt Q9UKW6-2 1-255).
T8 sequence: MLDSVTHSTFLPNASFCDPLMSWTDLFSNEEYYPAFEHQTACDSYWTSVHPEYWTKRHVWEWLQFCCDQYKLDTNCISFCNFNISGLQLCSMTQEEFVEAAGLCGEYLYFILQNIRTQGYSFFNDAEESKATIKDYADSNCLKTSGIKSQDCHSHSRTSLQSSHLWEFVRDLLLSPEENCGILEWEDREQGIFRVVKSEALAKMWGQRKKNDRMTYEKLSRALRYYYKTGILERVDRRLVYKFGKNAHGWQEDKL
Put shortly:
as §1

In assay [12] the target is T9, ELK1 (Homo sapiens, UniProt P19419 1-428).
T9 sequence: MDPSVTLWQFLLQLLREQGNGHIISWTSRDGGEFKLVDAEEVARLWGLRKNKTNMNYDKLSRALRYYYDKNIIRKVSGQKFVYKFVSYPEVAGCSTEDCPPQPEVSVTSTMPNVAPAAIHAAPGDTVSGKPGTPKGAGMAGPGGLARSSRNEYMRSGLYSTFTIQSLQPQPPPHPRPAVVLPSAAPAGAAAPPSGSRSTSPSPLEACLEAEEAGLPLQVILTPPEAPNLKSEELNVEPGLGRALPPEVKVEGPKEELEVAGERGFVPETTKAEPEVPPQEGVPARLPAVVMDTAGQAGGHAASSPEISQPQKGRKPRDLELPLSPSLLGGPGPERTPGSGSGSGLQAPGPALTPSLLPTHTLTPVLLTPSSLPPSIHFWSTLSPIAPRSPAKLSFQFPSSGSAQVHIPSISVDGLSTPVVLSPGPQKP
Put shortly: as §1

Assay [13] has as its target T10, GABPA (Homo sapiens, UniProt Q06546 1-454).
T10 sequence: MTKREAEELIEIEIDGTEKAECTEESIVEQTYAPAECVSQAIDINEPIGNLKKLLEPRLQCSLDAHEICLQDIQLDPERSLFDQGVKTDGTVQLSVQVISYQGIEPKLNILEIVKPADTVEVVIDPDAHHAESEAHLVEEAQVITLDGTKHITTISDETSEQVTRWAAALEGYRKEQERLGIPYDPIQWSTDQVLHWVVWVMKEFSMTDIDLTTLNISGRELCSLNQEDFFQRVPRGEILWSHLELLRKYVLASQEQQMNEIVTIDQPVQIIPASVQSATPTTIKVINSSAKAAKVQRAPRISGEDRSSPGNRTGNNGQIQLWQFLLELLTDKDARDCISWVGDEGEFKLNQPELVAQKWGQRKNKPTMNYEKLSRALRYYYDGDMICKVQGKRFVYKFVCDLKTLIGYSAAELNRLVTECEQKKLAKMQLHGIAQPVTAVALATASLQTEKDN
Put shortly:
as §1

In assay [14] the target is T11, ETV2 (Homo sapiens, UniProt O00321 1-342).
T11 sequence: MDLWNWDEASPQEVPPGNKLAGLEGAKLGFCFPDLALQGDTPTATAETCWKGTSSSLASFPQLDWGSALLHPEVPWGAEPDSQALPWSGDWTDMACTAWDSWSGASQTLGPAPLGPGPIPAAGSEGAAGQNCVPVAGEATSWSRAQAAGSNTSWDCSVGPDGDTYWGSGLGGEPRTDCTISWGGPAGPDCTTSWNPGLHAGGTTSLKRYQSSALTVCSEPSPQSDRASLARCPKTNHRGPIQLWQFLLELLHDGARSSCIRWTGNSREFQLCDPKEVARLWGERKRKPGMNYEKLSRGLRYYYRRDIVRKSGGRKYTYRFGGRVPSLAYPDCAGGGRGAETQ
A digest of the protocol: as §1

ELF1, sequence (P32519 whole entry): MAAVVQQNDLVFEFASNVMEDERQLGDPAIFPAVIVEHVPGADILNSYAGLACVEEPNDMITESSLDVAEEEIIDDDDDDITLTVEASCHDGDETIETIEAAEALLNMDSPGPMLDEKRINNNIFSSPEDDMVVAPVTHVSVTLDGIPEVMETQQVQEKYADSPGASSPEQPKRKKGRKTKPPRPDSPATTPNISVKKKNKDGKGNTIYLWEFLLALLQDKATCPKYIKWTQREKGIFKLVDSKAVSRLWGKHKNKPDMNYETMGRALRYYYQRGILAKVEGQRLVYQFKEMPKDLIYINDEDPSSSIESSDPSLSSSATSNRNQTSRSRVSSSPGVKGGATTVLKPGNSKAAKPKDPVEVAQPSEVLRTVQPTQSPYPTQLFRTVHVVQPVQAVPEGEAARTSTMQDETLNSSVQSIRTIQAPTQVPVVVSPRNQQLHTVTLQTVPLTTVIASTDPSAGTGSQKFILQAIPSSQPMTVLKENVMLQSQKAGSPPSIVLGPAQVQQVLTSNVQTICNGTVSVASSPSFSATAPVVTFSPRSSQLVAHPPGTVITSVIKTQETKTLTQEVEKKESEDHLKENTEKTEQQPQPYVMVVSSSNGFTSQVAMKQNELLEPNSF
SPIB, sequence (Q01892 whole entry): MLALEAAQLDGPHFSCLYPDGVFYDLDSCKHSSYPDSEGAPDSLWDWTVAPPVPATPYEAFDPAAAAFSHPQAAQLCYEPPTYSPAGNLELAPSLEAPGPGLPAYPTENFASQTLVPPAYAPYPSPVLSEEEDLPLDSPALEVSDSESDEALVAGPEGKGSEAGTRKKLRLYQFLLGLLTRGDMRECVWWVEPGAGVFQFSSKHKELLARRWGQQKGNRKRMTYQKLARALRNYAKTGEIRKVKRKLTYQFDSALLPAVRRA
ETV1, sequence (P50549 whole entry): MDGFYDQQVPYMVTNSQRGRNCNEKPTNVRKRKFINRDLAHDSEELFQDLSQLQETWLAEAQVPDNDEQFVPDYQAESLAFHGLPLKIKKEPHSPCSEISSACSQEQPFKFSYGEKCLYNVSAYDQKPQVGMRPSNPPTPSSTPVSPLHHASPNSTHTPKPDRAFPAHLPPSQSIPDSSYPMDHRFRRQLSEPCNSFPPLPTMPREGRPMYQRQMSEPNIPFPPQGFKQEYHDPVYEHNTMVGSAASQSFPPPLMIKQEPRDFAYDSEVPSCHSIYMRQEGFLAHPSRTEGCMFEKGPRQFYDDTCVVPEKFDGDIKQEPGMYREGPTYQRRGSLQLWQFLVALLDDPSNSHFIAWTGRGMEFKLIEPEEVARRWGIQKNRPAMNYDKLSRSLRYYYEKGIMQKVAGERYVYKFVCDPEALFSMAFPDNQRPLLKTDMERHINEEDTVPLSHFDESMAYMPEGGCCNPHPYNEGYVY

In the case of GGATGG, the binding signal in assay [1] was 1.02 fold enrichment (6-mer frequency, TF over GST control); in assay [2], 1.05 fold enrichment (6-mer frequency, TF over GST control); in [3] it was 1.03 fold enrichment (6-mer frequency, TF over GST control); in [4], 1.13 fold enrichment (6-mer frequency, TF over GST control); in [5] it was 1.13 fold enrichment (6-mer frequency, TF over GST control); in assay [6], 1.05 fold enrichment (6-mer frequency, TF over GST control). The binding signal in [7] is 1.08 fold enrichment (6-mer frequency, TF over GST control); in assay [8], 1.03 fold enrichment (6-mer frequency, TF over GST control); in assay [9] it was 1.09 fold enrichment (6-mer frequency, TF over GST control); in assay [10], 1.06 fold enrichment (6-mer frequency, TF over GST control); in assay [11] it was 1.03 fold enrichment (6-mer frequency, TF over GST control).

GACCGC: the binding signal in [1] is 1.06 fold enrichment (6-mer frequency, TF over GST control); in [12] it was 1.01 fold enrichment (6-mer frequency, TF over GST control); in assay [13] it was 1.06 fold enrichment (6-mer frequency, TF over GST control); in assay [14] it was 1.03 fold enrichment (6-mer frequency, TF over GST control); in assay [4] it was 1.01 fold enrichment (6-mer frequency, TF over GST control).
